PfHsp90 set2 = inhibits growth of yeast expressing Plasmodium falciparum Hsp90 | 310,000 tested, 0.32% active | AID 504621 | S. cerevisiae expressing PfHsp90, BacTiter-Glo ATP, 48 h; yeast lacking PDR1 and PDR3 efflux regulators | inhibition, % at 9.4 µM;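 active = every replicate shows inhibition above about 80%, whatever the replicate mean, limit read from the data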;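 also: 0% = DMSO neutral controls and 100% = 20 µM radicicol positive controls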
TIM10 inh = growth inhibitors of TIM10 yeast strain | S. cerevisiae TIM10 strain growth, BacTiter-Glo luminescence, 24 h | inhibition, % at 10 µM | 330,000 tested, 1.4% active;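 active = inhibition of 40% or more at the single tested concentration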;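 also: wild-type TIM10 isogenic control strain grown at permissive 25 °C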
tim10-1 inh = growth inhibitors of tim10-1 mutant yeast. inhibition, % at 20 µM. 330,000 tested, 2.2% active. S. cerevisiae tim10-1 ts strain growth, BacTiter-Glo, 24 h;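 active = inhibition of at least 40%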;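 also: mutant grown at 25 °C; 0% = DMSO wells with yeast and 100% = wells holding no yeast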
tim23-1 inh = growth inhibitors of tim23-1 mutant yeast; inhibition, % at 20 µM; 330,000 tested, 1.3% active; AID 463212; S. cerevisiae tim23-1 growth, BacTiter-Glo luminescence, 24 h;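 active = growth inhibition of the mutant yeast at or above 50%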;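 also: temperature-sensitive mutant grown at 25 °C; plate controls were DMSO-treated mutant yeast for no effect and medium wells lacking yeast for full effect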
V-ATPase pH = alters yeast V-ATPase proton transport | S. cerevisiae, pHLuorin cytosolic pH fluorescence | response, % at 10 µM | 350,000 tested, 0.37% active | AID 504577; in the data active = response mostly above about 7.3%, no sharp cut-off; inactive = mostly below about 5.4%; also: actives read high
TIM10 conf = confirmation of TIM10 yeast growth inhibitors. shares compounds with TIM10 inh. S. cerevisiae tim10 strain growth, BacTiter-Glo luminescence, 24 h. inhibition, % at 10 µM. 4,600 tested, 63% active. AID 463215;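 active = inhibition of yeast growth at or above a set limit in either of two replicates at 10 µM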;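 also: this counterscreen used the strain with wild-type TIM10; 0% = yeast with DMSO and 100% = medium wells lacking yeast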
tim23-1 confirm = tim23-1 yeast growth inhibition, confirmed; 4,400 tested, 83% active; shares compounds with tim23-1 inh; inhibition, % at 20 µM; S. cerevisiae tim23-1 growth, BacTiter-Glo luminescence, 24 h; AID 463218;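 active = inhibition above about 39% in either of two replicate wells at 20 µM, limit read from the data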;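 also: temperature-sensitive tim23-1 mutant grown at 25 °C; 0% = DMSO wells with yeast and 100% = medium wells without yeast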
Active calls of the source: *; / = not tested or not shown. Rows were chosen to be rich in hits. Some 3.7% of all compounds tested hit in one or more screens of this group.

SMILES	PfHsp90 set2	TIM10 inh	tim10-1 inh	tim23-1 inh	V-ATPase pH	TIM10 conf	tim23-1 confirm
CC(C)(C)c1cc(C(C)(C)C)cc(S(=O)(=O)CCc2ccccn2)c1	30	51*	31	59*	-1	57*	54*
C#CCOCCOCCOCCNc1nc(N2CCN(C(=O)[C@H](CCCN=C(N)N)n3cc(C(N)[C@@H](C)CC)nn3)CC2)nc(N2CCN(C(=O)[C@H](CCCCN)n3cc([C@@H](N)CC(N)=O)nn3)CC2)n1 (stereo not given in full)	12	0	-4	3	-4	/	/
O=C(Oc1cc(=O)oc2c1c(=O)n1c3c(cccc23)CC1)c1ccccc1	22	41*	12	58*	2	29	66*
CC(C)C1N=C(c2ccc3c(c2)OCO3)CC(c2ccccc2O)N1 (stereo not given)	-4	19	16	15	0	/	/
CC(c1ccccc1)N1CCn2c(nc3cc(NC(=O)c4cccs4)ccc32)C1 (stereo not given)	12	44*	24	53*	1	32*	64*
CC1(C)CNc2cc(N)ccc2S1	-13	-1	13	12	-2	/	/
O=c1oc(-c2cccs2)nc2c1cnn2-c1ccccc1	-19	47*	38	51*	/	34*	47*
Cn1c(CSc2nc3ccc(Br)cc3[nH]2)nc2ccccc21	22	41*	29	61*	-4	28	57*
CCc1noc(C)c1C(=O)NNC(=O)COc1cc(C)ccc1C	3	7	13	15	4	/	/
COc1cccc(/C=N/NC(=O)C(=O)Nc2ccccc2OC(F)(F)C(F)F)c1O	92*	45*	-2	54*	-2	56*	61*
Cc1nnc(SCC(=O)NNC(=O)c2ccccc2)n1N	4	-3	8	24	0	/	/
CCCCC(=O)N(CCOC)c1nnc(-c2ccccc2C)s1	-34	-3	-5	-111	0	/	/
O=C(NNC1=C(C(=O)C(F)(F)F)CCC1)c1cccc(Cl)c1	51	-75	-40	-6	1	/	/
COc1cc(C=NCc2ccccc2)ccc1O	/	/	/	/	-2	/	/
CCOC(=O)CSC1=NC(=O)/C(=C\c2ccc(Cl)cc2)S1	64	50*	38	71*	11*	58*	45*
Cc1ccc(N(C)C(=O)CCS(=O)(=O)c2cc3c(cc2Cl)NC(=O)CO3)cc1	19	4	8	13	7	/	/
CC(C)=CCc1c(O)ccc(C(=O)Cc2ccccc2)c1O	-9	41*	19	67*	-2	58*	-32
N#Cc1ccc(NCC(=O)Nc2ccc(S(=O)(=O)N3CCCCC3)cc2)cc1	2	6	1	-4	-1	/	/
c1ccc(-c2noc(CN3CCN(c4ccccc4)CC3)n2)cc1	8	0	5	23	-2	/	/
COc1ccc(S(=O)(=O)N2CCN(Cc3ccc(Cl)cc3)CC2)cc1	8	42*	28	58*	-1	40*	50*
COc1ccc2c(c1)CCO[C@]21O[C@H](CCO)C[C@H](O)[C@H]1O	/	/	/	/	2	/	/
CCCNC(=O)Cn1sc2nc(C)cc(C)c2c1=O	-6	6	28	7	1	/	/
Cc1csc(=NC(=O)c2ccccc2)n1C	/	44*	3	55*	-1	38*	54*
O=Cc1c(-c2ccccc2)cc2oc3ccccc3cc1-2	13	24	17	38	-2	/	/
COc1cccc(NC(=O)c2cccs2)c1	/	66*	27	51*	1	56*	75*
SMILES	PfHsp90 set2	TIM10 inh	tim10-1 inh	tim23-1 inh	V-ATPase pH	TIM10 conf	tim23-1 confirm
O=C(NCC1CC1(Cl)Cl)Nc1ccc(Cl)c(Cl)c1 (stereo not given)	-5	48*	38	80*	-4	45*	71*
COc1ccc(C)cc1NC(=O)CCCN1C(=O)C(c2ccccc2)Oc2cccnc21 (stereo not given)	-14	-14	33	29	-3	/	/
CC(C)CNC(=O)C(=O)Nc1cc2c3c(c1)C(C)C(=O)N3CCC2 (stereo not given)	5	3	12	21	-2	/	/
Cc1ccc(S(=O)(=O)N2CCCCC2)cc1NC(=O)c1ccc2c(c1)OCO2	-8	35	37	22	-2	/	/
Cc1nc2ccccc2n1C(=O)c1ccccc1[N+](=O)[O-]	-14	50*	34	50	0	47*	40*
COCCN(CC(=O)Nc1cccc(C)c1C)C(=O)CN1C(=O)NC2(CCCCC2)C1=O	/	4	6	-1	-1	/	/
Cc1ccc(N(CC(=O)NCc2ccc(F)cc2)C(=O)c2snc(C(N)=O)c2N)cc1C	8	-10	-11	-4	4	/	/
Oc1c(C=Nc2ccccc2)sc2ccccc12	22	40*	33	66*	3	45*	62*
CC1=NN(C(N)=S)C(=O)C1N=Nc1c(Br)cc(Br)cc1Br (stereo not given)	-85	45*	35	60*	-1	60*	63*
CCOC(=O)/C(=C\c1ccc(OC)c(OC)c1)C(=O)c1cccnc1	30	50*	35	59*	-7	48*	56*
CN1/C(=C\C(=O)c2cccs2)Sc2ccccc21	34	63*	38	59*	0	60*	80*
COc1cc(/C=C/C(=O)O)ccc1O	-3	-1	-12	4	-3	/	/
O=C(NC1CC1)c1ccc(-c2nc3ccccc3s2)s1	/	53*	10	59*	1	51*	68*
O=C(/C=C/c1ccccc1O)c1ccc(Cl)cc1	14	42*	34	56*	-2	39*	58*
CC(=O)c1ccc(N2CCN(C(=O)/C=C/c3ccc4ccccc4n3)CC2)cc1	1	64*	24	50*	1	76*	40*
CSCCC(N=C(NS(=O)(=O)c1ccccc1)c1ccccc1)C(=O)O (stereo not given)	16	-2	0	20	0	/	/
CC1CCN(CC(=O)Nc2ccc(S(=O)(=O)N3CCC(C)CC3)cc2)CC1	22	6	-3	-4	5	/	/
Oc1ccc(N=Nc2ccc(Br)cc2)c(O)c1	-12	48*	37	68*	2	64*	2
CCCOC(=O)Oc1ccc2c(=O)c(Oc3cc(C)cc(C)c3)coc2c1	4	47*	38	51*	8	41*	53*
O=C(Nc1ccc2nn(-c3ccccc3)nc2c1)c1cccs1	-11	53*	30	54*	-1	54*	65*
CN1CCN(S(=O)(=O)c2ccc3ccccc3c2)CC1	2	8	-14	-2	3	/	/
CC1CCCCN1C(=S)NC(=O)c1cc(Br)ccc1Cl (stereo not given)	-1	41*	35	54*	3	44*	50*
CC(=O)N1c2ccc(N=Cc3cc(Br)cc(Br)c3O)cc2CC1C (stereo not given)	/	73*	35	84*	/	28	87*
COc1ccc(C(=O)CC(Nc2ccc([N+](=O)[O-])cc2)c2ccc(OC)cc2)cc1 (stereo not given)	1	26	25	28	-5	/	/

Assay outcomes: PubChem, several laboratories
